According to the supplement of paper PMC12494721:
Where a name gives a salt, the structure may show the parent alone.

What was measured:
Conditions in all cases: incubation time: 27 h, anaerobic, 37 °C;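 for the amine columns active = adjusted P below 0.05 in both replicates with a change the same way and a mean fold change under 0.8 or over 1.25; inactive = the rest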
[1] = tested on: Clostridium sporogenes DSM 1664; assay: growth (OD595) fold change vs plate DMSO controls (fold change (ratio)); higher = more growth
Procedure, shortened: (§1)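 Shaken 96-well cultures in mGAM, grown anaerobically for 27 h at 37 °C, were read at 595 nm. OD came from blank-subtracted readings, corrected for background with 20 µM compound solutions in water and scaled by a calibration factor of 5. Growth is the fold change versus the plate's median DMSO control. Values average 2 biological replicates, and any fold change above 1.5 is NA.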

Escherichia coli IAI1 [2] = assay: as above
Procedure, shortened: as §1

[3] = tested on: Klebsiella aerogenes DSM 30053; assay: as above
Procedure, shortened: as §1

[4] = tested on: Ruminococcus gnavus DSM 108212; assay: as above
Procedure, shortened: as §1

[5] = tested on: Klebsiella aerogenes DSM 30053; assay: fold change of Histamine concentration vs plate DMSO controls (fold change (ratio)); higher = more amine produced, active = hit call of the paper (significant change in both replicates, either direction)
Procedure, shortened: (§2)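 Amines were quantified by LC–triple-quadrupole MS in dynamic MRM mode against external calibration curves, with drift correction within each batch. The samples were whole anaerobic mGAM cultures of four gut bacterial strains, grown for 27 h at 37 °C in 80 µL wells and extracted with cold acetonitrile/methanol with 0.1% formic acid, then centrifuged. Values are reported as fold change over DMSO controls on the same plate. The mean of 2 biological replicates is given.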

[6] = tested on: Clostridium sporogenes DSM 1664; assay: fold change of Tryptamine concentration vs plate DMSO controls (fold change (ratio)); higher = more amine produced, active = hit call of the paper (significant change in both replicates, either direction)
Procedure, shortened: as §2

[7] = tested on: Ruminococcus gnavus DSM 108212; assay: as above
Procedure, shortened: as §2

Escherichia coli IAI1 [8] = assay: fold change of Putrescine concentration vs plate DMSO controls (fold change (ratio)); higher = more amine produced, active = hit call of the paper (significant change in both replicates, either direction)
Procedure, shortened: as §2

[9] = tested on: Klebsiella aerogenes DSM 30053; assay: as above
Procedure, shortened: as §2

Escherichia coli IAI1 [10] = assay: fold change of Cadaverine concentration vs plate DMSO controls (fold change (ratio)); higher = more amine produced, active = hit call of the paper (significant change in both replicates, either direction)
Procedure, shortened: as §2

[11] = tested on: Klebsiella aerogenes DSM 30053; assay: as above
Procedure, shortened: as §2

[12] = tested on: Ruminococcus gnavus DSM 108212; assay: fold change of 2-Phenylethylamine concentration vs plate DMSO controls (fold change (ratio)); higher = more amine produced, active = hit call of the paper (significant change in both replicates, either direction)
Procedure, shortened: as §2

Row | SMILES | growth [1] | growth (Escherichia coli IAI1 [2]) | growth [3] | growth [4] | fold change of Histamine concentration [5] | fold change of Tryptamine concentration [6] | fold change of Tryptamine concentration [7] | fold change of Putrescine concentration (Escherichia coli IAI1 [8]) | fold change of Putrescine concentration [9] | fold change of Cadaverine concentration (Escherichia coli IAI1 [10]) | fold change of Cadaverine concentration [11] | fold change of 2-Phenylethylamine concentration [12]
1 | CC(C)NCC(O)c1ccc(NS(C)(=O)=O)cc1 (centres undefined) [Sotalol hydrochloride] (20 µM) | 0.907 | 0.97 | 1.2 | 1.01 | 0.907 (inactive) | 1.03 (inactive) | 1.18 (inactive) | 0.935 (inactive) | 1.06 (inactive) | 1.08 (inactive) | 1.12 (inactive) | 1.36 (inactive)
2 | CN1C(C(=O)Nc2ccccn2)=C(O)c2sccc2S1(=O)=O [Tenoxicam] (20 µM) | 1.03 | 1.04 | 0.975 | 1.18 | 1.07 (inactive) | 1.01 (inactive) | 1.01 (inactive) | 1.05 (inactive) | 1.01 (inactive) | 1.01 (inactive) | 0.977 (inactive) | 0.959 (inactive)
3 | COC(=O)C1=C(C)NC(C)=C(C(=O)OC(C)C)C1c1cccc2nonc12 (centres undefined) [Isradipine] (20 µM) | 0.941 | 1.06 | 0.997 | 1.22 | 1.09 (inactive) | 0.944 (inactive) | 1.03 (inactive) | 1.04 (inactive) | 1.01 (inactive) | 0.991 (inactive) | 1 (inactive) | 1.01 (inactive)
4 | CCCCNc1ccc(C(=O)OCCN(C)C)cc1 [Tetracaine hydrochloride] (20 µM) | 1.06 | 1.02 | 0.968 | 0.907 | 1.08 (inactive) | 1.04 (inactive) | 1.07 (inactive) | 0.956 (inactive) | 1.04 (inactive) | 0.983 (inactive) | 0.991 (inactive) | 1.05 (inactive)
5 | CCN1CCCC1CNC(=O)c1cc(S(=O)(=O)CC)c(N)cc1OC (centres undefined) [Amisulpride] (20 µM) | 1.16 | 0.998 | 1 | 1.31 | 1.01 (inactive) | 1.01 (inactive) | 1.04 (inactive) | 1.01 (inactive) | 0.999 (inactive) | 0.987 (inactive) | 0.999 (inactive) | 1.05 (inactive)
6 | O=S(=O)(c1cccc2cnccc12)N1CCCNCC1 [Fasudil Hydrochloride] (20 µM) | 1.22 | 0.981 | 0.977 | 0.969 | 1.05 (inactive) | 0.964 (inactive) | 1.01 (inactive) | 1.01 (inactive) | 1.03 (inactive) | 1.03 (inactive) | 1.01 (inactive) | 0.942 (inactive)
7 | CC1(C)S[C@@H]2[C@H](NC(=O)[C@H](NC(=O)N3CCNC3=O)c3ccccc3)C(=O)N2[C@H]1C(=O)O [Azlocillin sodium salt] (20 µM) | 0 | 0.726 | 1.16 | 0 | 0.875 (inactive) | 0.0279 (active) | 0.0374 (active) | 0.965 (inactive) | 1.07 (inactive) | 1.87 (active) | 1.02 (inactive) | 0.0385 (active)
8 | CN(C)CCOC(=O)COc1ccc(Cl)cc1 [Meclofenoxate hydrochloride] (20 µM) | 1.13 | 1.02 | 1.01 | 0.995 | 1.11 (inactive) | 0.931 (inactive) | 0.958 (inactive) | 1 (inactive) | 1.01 (inactive) | 1.02 (inactive) | 0.979 (inactive) | 0.895 (inactive)
9 | CC1CCc2c(N3CCC(O)CC3)c(F)cc3c(=O)c(C(=O)O)cn1c23 (centres undefined) [Nadifloxacin] (20 µM) | 0.00717 | 0.0576 | 0.316 | 0.383 | 0.5 (active) | 0.0474 (active) | 0.271 (active) | 0.763 (inactive) | 1.16 (inactive) | 0.267 (active) | 0.982 (inactive) | 0.362 (active)
10 | CC(CCc1ccc(O)cc1)NCCc1ccc(O)c(O)c1 (centres undefined) [Dobutamine hydrochloride] (20 µM) | 1.01 | 0.997 | 0.99 | 0.938 | 1.12 (inactive) | 1 (inactive) | 1.02 (inactive) | 0.998 (inactive) | 1.01 (inactive) | 0.971 (inactive) | 0.973 (inactive) | 1.04 (inactive)
11 | Cc1nc(=O)c2cc(CN(C)c3ccc(C(=O)N[C@@H](CCC(=O)O)C(=O)O)s3)ccc2[nH]1 [Raltitrexed] (20 µM) | 1.11 | 1 | 1.02 | 1.21 | 1 (inactive) | 1.17 (inactive) | 1.06 (inactive) | 0.924 (inactive) | 0.968 (inactive) | 0.943 (inactive) | 1.05 (inactive) | 1.06 (inactive)
12 | Nc1c(CC(=O)O)cccc1C(=O)c1ccc(Br)cc1 [Bromfenac] (20 µM) | 1.21 | 1.15 | 1.04 | 1.13 | 0.965 (inactive) | 1.01 (inactive) | 1.08 (inactive) | 1.02 (inactive) | 1 (inactive) | 0.911 (inactive) | 1.01 (inactive) | 1.15 (inactive)
